How the values were obtained:
Assay in all cases: log2 ratio of Biotin-Ahx-Ub-VS probe labelling (fragment/DMSO); higher = less target engagement (more negative = stronger competition), active = hit call of the paper (q ≤ 0.05, log2 ratio ≤ -1)
Conditions in all cases: compound concentration: 200 uM; treatment time: 3 h
USP19 = target: T1, USP19 (UniProt O94966)
T1 sequence (whole entry): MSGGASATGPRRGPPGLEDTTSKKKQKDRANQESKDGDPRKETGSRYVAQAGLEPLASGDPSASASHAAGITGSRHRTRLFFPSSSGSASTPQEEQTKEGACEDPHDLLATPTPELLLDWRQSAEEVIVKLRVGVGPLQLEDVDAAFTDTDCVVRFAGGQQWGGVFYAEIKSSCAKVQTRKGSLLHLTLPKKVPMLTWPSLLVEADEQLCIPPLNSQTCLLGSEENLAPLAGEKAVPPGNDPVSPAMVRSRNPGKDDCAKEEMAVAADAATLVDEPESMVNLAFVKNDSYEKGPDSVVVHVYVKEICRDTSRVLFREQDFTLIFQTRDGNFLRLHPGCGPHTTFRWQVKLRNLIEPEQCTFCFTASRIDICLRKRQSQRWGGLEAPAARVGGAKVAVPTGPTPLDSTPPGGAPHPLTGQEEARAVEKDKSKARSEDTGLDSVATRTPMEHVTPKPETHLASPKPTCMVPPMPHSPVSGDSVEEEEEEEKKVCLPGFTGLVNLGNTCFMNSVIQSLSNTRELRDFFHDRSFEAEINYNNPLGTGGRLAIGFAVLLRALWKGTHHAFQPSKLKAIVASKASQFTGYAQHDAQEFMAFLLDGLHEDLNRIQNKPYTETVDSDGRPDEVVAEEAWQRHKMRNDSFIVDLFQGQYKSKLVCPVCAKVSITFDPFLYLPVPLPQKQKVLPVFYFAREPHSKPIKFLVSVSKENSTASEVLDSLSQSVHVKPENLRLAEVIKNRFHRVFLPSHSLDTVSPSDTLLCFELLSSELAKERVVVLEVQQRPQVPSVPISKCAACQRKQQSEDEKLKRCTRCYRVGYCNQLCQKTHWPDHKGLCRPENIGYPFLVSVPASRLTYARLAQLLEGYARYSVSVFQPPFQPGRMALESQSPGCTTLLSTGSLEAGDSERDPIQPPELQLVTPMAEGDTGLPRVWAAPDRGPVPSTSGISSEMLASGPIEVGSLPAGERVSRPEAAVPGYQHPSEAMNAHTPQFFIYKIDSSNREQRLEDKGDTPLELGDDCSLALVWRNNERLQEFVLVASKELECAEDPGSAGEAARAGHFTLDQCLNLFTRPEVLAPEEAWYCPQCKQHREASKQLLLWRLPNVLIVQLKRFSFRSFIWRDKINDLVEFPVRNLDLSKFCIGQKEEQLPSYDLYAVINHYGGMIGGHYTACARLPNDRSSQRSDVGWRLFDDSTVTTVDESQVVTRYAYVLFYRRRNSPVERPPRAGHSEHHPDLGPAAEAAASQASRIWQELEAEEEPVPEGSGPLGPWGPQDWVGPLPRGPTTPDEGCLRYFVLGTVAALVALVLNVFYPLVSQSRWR
Procedure, shortened: (§1)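 Average log2 ratios of fragment over vehicle were obtained by unpaired t-test from global-median-normalised Spectronaut label-free quantities. Proteins with ≥2 unique peptides were included. HEK293T lysate (495 µg per sample) was treated in triplicate with fragment at 200 µM or vehicle for 3 h, then with Biotin-Ahx-Ub-VS at 0.5 µM final for 1 h, and labelled DUBs were NeutrAvidin-enriched and run by diaPASEF LC-MS/MS.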

USP24 = USP24 (UniProt Q9UPU5)
Procedure, shortened: as §1

USP25 = target: T2, USP25 (UniProt Q9UHP3)
T2 sequence (whole entry): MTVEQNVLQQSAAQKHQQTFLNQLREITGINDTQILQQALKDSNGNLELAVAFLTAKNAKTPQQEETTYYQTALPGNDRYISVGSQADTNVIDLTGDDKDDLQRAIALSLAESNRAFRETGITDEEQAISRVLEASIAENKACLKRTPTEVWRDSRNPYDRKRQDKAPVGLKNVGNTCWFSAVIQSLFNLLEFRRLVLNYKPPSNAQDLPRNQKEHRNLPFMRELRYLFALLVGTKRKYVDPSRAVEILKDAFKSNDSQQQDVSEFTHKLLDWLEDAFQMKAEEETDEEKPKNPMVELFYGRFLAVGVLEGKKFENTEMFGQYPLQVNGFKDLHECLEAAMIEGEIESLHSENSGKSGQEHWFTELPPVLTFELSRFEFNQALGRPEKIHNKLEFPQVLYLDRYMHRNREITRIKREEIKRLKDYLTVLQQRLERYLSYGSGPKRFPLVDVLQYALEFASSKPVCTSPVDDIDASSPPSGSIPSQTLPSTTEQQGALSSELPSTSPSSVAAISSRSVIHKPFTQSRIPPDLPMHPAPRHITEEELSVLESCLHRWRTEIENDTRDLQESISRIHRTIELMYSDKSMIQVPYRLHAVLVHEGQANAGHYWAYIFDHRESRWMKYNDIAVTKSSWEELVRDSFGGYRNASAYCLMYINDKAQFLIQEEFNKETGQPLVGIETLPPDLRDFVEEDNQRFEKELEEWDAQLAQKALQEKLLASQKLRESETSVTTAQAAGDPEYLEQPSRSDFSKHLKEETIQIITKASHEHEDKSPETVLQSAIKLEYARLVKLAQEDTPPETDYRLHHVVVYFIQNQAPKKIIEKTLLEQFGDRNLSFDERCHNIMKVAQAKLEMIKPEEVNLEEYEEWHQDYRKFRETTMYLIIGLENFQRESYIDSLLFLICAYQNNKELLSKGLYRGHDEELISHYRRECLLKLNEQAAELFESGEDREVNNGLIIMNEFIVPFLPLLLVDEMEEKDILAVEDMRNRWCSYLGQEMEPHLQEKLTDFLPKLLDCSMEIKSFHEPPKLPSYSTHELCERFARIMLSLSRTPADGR
Procedure, shortened: as §1

USP28 = target: T3, USP28 (UniProt Q96RU2)
T3 sequence (whole entry): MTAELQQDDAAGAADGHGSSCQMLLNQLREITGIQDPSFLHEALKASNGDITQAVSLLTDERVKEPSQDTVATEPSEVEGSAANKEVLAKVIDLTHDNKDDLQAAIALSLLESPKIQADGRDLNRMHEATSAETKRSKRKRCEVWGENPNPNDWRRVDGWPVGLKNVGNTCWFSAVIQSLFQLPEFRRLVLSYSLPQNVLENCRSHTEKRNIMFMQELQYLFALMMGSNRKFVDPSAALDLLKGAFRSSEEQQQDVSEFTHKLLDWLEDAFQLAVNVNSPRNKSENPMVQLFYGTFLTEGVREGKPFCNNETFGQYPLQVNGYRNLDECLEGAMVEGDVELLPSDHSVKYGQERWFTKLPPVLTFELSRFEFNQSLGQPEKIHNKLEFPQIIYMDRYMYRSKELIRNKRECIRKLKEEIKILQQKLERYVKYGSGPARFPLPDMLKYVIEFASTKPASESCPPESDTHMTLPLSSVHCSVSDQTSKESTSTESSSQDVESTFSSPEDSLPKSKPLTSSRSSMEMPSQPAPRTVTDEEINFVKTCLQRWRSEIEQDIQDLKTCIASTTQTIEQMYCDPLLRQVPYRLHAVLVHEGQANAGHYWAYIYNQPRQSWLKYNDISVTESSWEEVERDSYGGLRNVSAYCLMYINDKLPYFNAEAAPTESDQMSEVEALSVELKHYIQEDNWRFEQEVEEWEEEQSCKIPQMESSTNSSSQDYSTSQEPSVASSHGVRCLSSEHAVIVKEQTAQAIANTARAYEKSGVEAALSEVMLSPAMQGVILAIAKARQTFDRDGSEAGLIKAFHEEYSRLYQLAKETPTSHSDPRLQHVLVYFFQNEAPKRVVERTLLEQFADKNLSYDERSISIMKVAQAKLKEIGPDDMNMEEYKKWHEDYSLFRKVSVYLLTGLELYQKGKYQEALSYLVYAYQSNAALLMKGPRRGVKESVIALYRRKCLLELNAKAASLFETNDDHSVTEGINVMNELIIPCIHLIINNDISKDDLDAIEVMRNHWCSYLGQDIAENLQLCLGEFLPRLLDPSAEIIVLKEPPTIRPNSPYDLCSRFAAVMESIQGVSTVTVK
Procedure, shortened: as §1

Measured: log2 ratio of Biotin-Ahx-Ub-VS probe labelling

USP24, sequence (Q9UPU5 whole entry): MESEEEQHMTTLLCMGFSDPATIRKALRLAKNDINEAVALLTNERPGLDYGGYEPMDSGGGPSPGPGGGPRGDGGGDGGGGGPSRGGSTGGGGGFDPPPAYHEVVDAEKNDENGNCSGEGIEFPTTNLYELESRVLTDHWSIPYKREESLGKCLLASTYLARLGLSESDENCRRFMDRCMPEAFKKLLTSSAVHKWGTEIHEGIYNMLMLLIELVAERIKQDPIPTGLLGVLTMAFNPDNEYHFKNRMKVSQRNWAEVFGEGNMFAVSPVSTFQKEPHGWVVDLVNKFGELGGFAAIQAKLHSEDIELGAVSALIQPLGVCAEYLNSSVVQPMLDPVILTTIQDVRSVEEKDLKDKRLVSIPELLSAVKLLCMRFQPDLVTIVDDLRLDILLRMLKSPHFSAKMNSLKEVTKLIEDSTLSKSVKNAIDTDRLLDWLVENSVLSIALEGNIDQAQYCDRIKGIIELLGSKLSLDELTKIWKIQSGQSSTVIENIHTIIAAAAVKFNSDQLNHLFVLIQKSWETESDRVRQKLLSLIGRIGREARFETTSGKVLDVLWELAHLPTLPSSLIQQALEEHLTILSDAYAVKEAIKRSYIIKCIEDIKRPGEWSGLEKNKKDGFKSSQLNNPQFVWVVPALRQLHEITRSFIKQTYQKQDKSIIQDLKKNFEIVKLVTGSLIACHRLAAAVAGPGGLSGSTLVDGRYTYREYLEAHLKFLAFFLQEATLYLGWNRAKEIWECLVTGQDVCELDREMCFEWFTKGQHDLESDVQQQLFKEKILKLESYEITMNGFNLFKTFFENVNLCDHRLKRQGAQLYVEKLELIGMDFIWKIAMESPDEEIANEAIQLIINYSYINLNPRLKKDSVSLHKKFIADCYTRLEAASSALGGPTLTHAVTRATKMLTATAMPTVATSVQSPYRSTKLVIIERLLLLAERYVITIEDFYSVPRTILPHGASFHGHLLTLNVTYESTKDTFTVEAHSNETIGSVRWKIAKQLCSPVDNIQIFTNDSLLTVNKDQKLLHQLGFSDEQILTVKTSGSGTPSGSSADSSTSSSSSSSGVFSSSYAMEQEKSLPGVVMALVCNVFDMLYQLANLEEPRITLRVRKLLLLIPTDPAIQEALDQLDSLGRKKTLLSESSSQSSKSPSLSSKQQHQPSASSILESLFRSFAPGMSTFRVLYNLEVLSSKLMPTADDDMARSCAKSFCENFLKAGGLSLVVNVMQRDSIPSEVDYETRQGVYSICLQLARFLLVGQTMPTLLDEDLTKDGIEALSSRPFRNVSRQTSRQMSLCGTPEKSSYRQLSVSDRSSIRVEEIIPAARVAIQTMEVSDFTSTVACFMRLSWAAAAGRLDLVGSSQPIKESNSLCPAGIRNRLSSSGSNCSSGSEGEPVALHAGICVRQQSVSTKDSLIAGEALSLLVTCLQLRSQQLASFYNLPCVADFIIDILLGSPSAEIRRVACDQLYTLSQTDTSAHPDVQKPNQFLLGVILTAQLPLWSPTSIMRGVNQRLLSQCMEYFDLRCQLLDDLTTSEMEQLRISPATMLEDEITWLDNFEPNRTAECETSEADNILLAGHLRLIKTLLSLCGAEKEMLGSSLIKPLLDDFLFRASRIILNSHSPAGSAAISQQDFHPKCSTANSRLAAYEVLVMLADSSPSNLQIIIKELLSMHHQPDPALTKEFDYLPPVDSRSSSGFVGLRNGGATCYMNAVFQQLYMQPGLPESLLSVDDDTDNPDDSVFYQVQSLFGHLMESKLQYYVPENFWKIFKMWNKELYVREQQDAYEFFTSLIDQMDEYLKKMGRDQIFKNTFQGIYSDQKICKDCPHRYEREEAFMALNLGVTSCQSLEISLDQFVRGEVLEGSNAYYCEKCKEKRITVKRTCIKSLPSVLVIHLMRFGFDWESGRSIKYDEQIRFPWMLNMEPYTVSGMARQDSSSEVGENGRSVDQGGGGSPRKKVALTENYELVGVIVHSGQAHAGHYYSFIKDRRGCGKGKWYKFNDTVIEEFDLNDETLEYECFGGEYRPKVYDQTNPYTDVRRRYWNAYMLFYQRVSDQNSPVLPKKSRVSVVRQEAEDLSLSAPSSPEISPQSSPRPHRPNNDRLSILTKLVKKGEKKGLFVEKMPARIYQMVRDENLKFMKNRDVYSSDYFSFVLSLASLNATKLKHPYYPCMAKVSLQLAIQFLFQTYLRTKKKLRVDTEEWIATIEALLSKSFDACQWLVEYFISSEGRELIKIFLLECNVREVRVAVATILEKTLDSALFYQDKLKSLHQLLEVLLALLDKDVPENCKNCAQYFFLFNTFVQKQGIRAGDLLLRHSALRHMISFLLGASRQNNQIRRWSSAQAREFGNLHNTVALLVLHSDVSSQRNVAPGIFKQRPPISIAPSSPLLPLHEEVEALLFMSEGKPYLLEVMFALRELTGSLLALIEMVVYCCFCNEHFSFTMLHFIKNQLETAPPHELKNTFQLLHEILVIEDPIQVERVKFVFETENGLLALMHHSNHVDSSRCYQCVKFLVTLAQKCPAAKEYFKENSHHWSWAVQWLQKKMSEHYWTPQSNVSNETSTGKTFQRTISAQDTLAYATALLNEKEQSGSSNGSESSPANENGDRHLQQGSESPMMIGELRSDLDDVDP

O=C(CCl)NC1CCS(=O)(=O)c2ccccc21 (centres undefined)
inactive: USP19 -0.237 | USP24 -0.183 | USP25 -0.461 | USP28 -0.943
